# Screening results (PubChem BioAssay)
# In the library only some 12% were active in any assay of this set; here they are far more common.
# CHX counter: affects cycloheximide protein synthesis inhibition readout, counter-screen | AID 2314 | hit rate 12% among 300,000 | max response, % | cell reporter, cycloheximide protein synthesis inhibition counterscreen; in the data active means max response mostly above about 13%, no sharp cut-off; inactive means mostly below about 14%; further: read at 38.3 µM for the half of the compounds with a filed dose; 0% is about no effect
# MARV entry inh: blocks Marburg virus binding to or entry into cells | Marburg virus pseudotyped entry inhibition, cell reporter | Potency, µM (series often up to 37.8 µM), for inactives: at the highest dose activity change, negative = inhibition, most hits filed as inhibitors | hit rate 1.8% among 300,000; calls by dose curve; tested in HEK293 cells; further: potency means the concentration at half of the fitted maximal effect; on the % scale 0 is the no-effect control and ±100 the full control effect
# Shiga inhibitor: blocks Shiga toxin action in Vero cells; hit rate 9.2% among 290,000; Vero cells, Shiga toxin protein synthesis inhibition reporter; inhibition, % at 38.7 µM; in the data active means inhibition mostly above about 28%, no sharp cut-off; inactive means mostly below about 43%; further: 0% is about no effect
# LASV entry inh: inhibitors of Lassa virus binding or cell entry. Potency, µM (doses to about 37.9 µM), inactives show at the top dose activity change, negative = inhibition, most hits filed as inhibitors. Lassa virus pseudotype entry inhibition, cell reporter. hit rate 1.2% among 300,000; calls by dose curve; tested in HEK293 cells; further: potency means the concentration at half of the fitted maximal effect; on the % scale 0 is the no-effect control and ±100 the full control effect; nearly all actives have a fitted effect of over 50% in size
# * = called active by the depositor; ? = inconclusive; . = not tested or not shown; + = active, no number; [ ] = another dose, or the depositor's remark.
SMILES,CHX counter,MARV entry inh,Shiga inhibitor,LASV entry inh
Cc1c(C(=O)Nc2ccc3oc(-c4cccnc4)nc3c2)oc2ccccc12,-3,-19%,6,18µM*
CCc1nnc(NC(=O)c2ccc(Br)c(S(=O)(=O)N3CCOCC3)c2)s1,1,3%[46.1 µM],-3,-22%
Cc1c(CCNC=O)cc(C)c2c3c(oc12)CCCC3,.,?,.,24%
Cc1cc(Cl)ccc1OC(C)C(=O)Nc1ccc([N+](=O)[O-])cn1 (centres undefined),-4,?,3,10%
O=C(Nc1ccc(SC(F)F)cc1)c1ccc(F)cc1,37*,.,145*,.
Cc1ccc(CCNC(=O)c2cc(-c3ccc(Cl)cc3)n[nH]2)cc1,.,.,.,-2%[46.1 µM]
CCOc1ccc(-n2nnnc2SCC(=O)Nc2cccc(O)c2)cc1,7,.,-14,.
CCOC(=O)c1sc2nc(-c3cccnc3)ccc2c1N,50*,?,84*,6.3µM*
CCOC(=O)c1c(C)n(C)c2ccc(O)c(CN3CCC(C)CC3)c12,1,11µM*,17,?
COc1ccc(N(CC(=O)Nc2ccc3c(c2)OCCO3)S(C)(=O)=O)c(OC)c1,34*,2%,76*,5%
CSc1nsc(SCC(=O)N2CCN(c3ccccc3)CC2)n1,5,-7%,23,-12%
Cc1ccc(OCC(=O)NC2CCCC2)c(C)c1,36*,?,42,?
CCOC(=O)C1=C(N)Oc2c(oc(CO)cc2=O)C1c1ccccc1 (centres undefined),-5,-5%,7,-14%
CN(C)c1ccc(C(C(=O)NC2CCCC2)N(C(=O)c2ccco2)C2CC2)cc1 (centres undefined),-9,-8%[46.1 µM],3,.
CN1C(=O)/C(=C/C=C2\SCCN2C)SC1=S,58*,?,82*,6%
O=C(CCSc1nnc(-c2ccncc2)o1)Nc1ccccc1,-4,-11%,-9,13%
Cc1ccc(NC(=O)C(OC(=O)c2cnc(C)cn2)c2ccccc2)c([N+](=O)[O-])c1 (centres undefined),14*,?,8,-3%
O=C(Nc1ccc(N2CCCC2)cc1)c1cc(Cl)ccc1Cl,13*,.,.,.
CNC(=O)c1cncc(C=Cc2c(C)cccc2C)c1,.,.,.,17%
CC(C)CCOc1ccc(N)cc1,12*,.,24*,.
COc1ccc(/C=N/NC(=O)c2cc(-c3ccc(C)cc3C)nc3ccccc23)cc1COC(C)=O,13,?,-8,?
COc1ccc(/C=C(\C#N)c2n[nH]c(Cn3cncn3)n2)cc1,-2,?,-12,-13%
O=C(O)C1CCCN1S(=O)(=O)c1ccc(F)cc1 (centres undefined),-8,.,-2,.
Cc1nc2ccc(NC(=O)c3cnc(Cl)c(Cl)c3)cc2s1,18*,17%[46.1 µM],71*,?
O=C(Nc1ccccc1)OCCCc1ccccc1,50*,14%[46.1 µM],133*,6%
SMILES,CHX counter,MARV entry inh,Shiga inhibitor,LASV entry inh
O=C(N/N=C/c1cc(Br)c(Br)s1)c1ccncc1,24,?,-15,10µM*
Cc1onc(-c2ccccc2Cl)c1C(=O)Oc1cc(F)cc(F)c1,.,.,.,-27%[46.1 µM]
CC1(C)Cc2c(sc(NC(=O)c3ccccc3)c2C(=O)O)CO1,61*,?,114*,?
CSCC[C@H](NC(=O)[C@H](Cc1ccccc1)NC(=O)[C@H](Cc1cnc[nH]1)NC(=O)CNC(=O)[C@@H](NC(=O)[C@H](C)NC(=O)[C@H](Cc1c[nH]c2ccccc12)NC(=O)[C@H](CCC(N)=O)NC(=O)[C@@H]1CCCN1C(=O)[C@@H](NC(=O)[C@@H]1CCC(=O)N1)C(C)C)C(C)C)C(N)=O,-7,.,-5,.
Cc1ccc(-n2nnc(-c3cc4ccccc4nc3Cl)n2)cc1,6,.,26,.
O=C(O)c1cccc(N/N=C/c2cccnc2)c1,40*,?,63*,?
COc1cccc(N2CCN(C(=O)c3cc4c(s3)-c3c(C)cccc3OC4)CC2)c1,.,1%[46.1 µM],.,.
O=C(CCCc1c[nH]c2ccccc12)Nc1ccc2ccccc2c1,38*,-8%,68*,?
Oc1ccc(N2CCN(Cc3ccc(OCCCN4CCCCC4)cc3)CC2)cc1,-2,13µM*,-3,7%[46.1 µM]
CCN1/C(=C\C(=S)Nc2ccccc2)Sc2ccccc21,31*,?,56*,?
CC(C)(C)c1ccc(-c2conc2N)cc1,48*,?,111*,-14%
COc1cccc(C(=O)Cn2c(NCCO)nc3ccccc32)c1,-4,-1%,19,3%
Cc1nnc(SCC(=O)Nc2cccc(S(=O)(=O)N(C)c3ccccc3)c2)s1,38*,-19%,-67,-6%
Clc1cccc(/C=N/N2CCN(Cc3ccccc3)CC2)c1,21*,.,51,.
CC1CCCN(C(=O)COc2ccc(-c3ccccc3)cc2)C1 (centres undefined),17,?,40*,?
COc1ccccc1C(CNC(=O)CNC(=O)c1cccc(Cl)c1)N1CCCC1 (centres undefined),.,7.1µM*,.,3%
CN=c1scc(C)n1/N=C/c1ccc(O)cc1O,25*,?,30*,?
Cc1ccc(-n2ncc3c(NCCCn4ccnc4)ncnc32)c(C)c1,-2,.,-2,.
O=C(Nc1ccc(Cl)cc1C(F)(F)F)c1ccccc1Cl,13*,-24%,38,19%
CSc1nc(O)c(/C=C2\C=Nc3ccccc32)[nH]1,62*,?,140*,0%
Cc1ccc(Cn2c(SCC(=O)NCc3ccccc3)nc3ccsc3c2=O)cc1,.,.,.,-1%[46.1 µM]
COc1ccc(OC)c(/C=N/NC(=O)c2[nH]ncc2Br)c1,43*,-2%,72*,?
Cc1nc2ccccc2n1CCOc1ccccc1,12*,?,21,20%
CC1(C)CC(=O)C(C=Nc2ccc(N)cc2)=C(O)C1,40*,.,81*,.
COc1ccc(-c2cc(C(F)(F)F)nc(SCCC(=O)Nc3ccc(OC)c(OC)c3)n2)cc1,.,?,.,-3%[46.1 µM]
SMILES,CHX counter,MARV entry inh,Shiga inhibitor,LASV entry inh
COc1cc(Cc2ccc(N)c(OC)c2)ccc1N,-4,3%,-12,-8%
O=C(CCc1ccccc1)Nc1ccc(N2CCCCC2)cc1,33*,?,93*,?
COc1ccc(NC(=O)c2ccco2)cn1,11,?,28,8%[46.1 µM]
Cc1nnc(NC(=O)CSc2ncc(-c3ccccc3)[nH]2)s1,13,.,31*,.
CCOC(=O)c1cncc(C(=O)O)c1,-1,?,-5,-13%
CNC(=O)c1ccc(OC2CSC2)cc1,14,-4%[46.1 µM],-2,-7%
O=C(c1cc(-c2ccccc2)n[nH]1)N1CCN(S(=O)(=O)c2ccccc2)CC1,-2,.,14,.
CC(=O)C1=C(C)NC(SCC(=O)Nc2nc3ccccc3s2)=C(C#N)C1c1ccc(Cl)cc1 (centres undefined),22*,-21%,-9,-12%
CN(C)CCCNC(=S)Nc1ccc(Oc2ccccc2)cc1,26*,?,67,15%
Cc1nn(C2CCS(=O)(=O)C2)c2nc(C3CC3)cc(C(=O)Nc3cccc(C#N)c3)c12 (centres undefined),.,-22%[46.1 µM],.,-26%
Cc1ccccc1NC(=O)CN(C)S(=O)(=O)c1cccs1,9,-8%[46.1 µM],-4,?
COc1ccc(C(C)=O)cc1CSc1nncn1-c1ccccc1,0,0%,-6,?
CCOc1cc(C(=O)NCc2ccccc2)ccc1OCC(=O)N1CCOCC1,2,.,21,.
O=C(COCc1cc(-c2cccs2)on1)NCc1ccc(Cl)cc1,.,.,.,-15%[46.1 µM]
Cc1sc(NC(=S)NC(=O)C2CCCCC2)c(C(N)=O)c1C,-4,13%,14,5%
COc1cc(/C=N/NC(=S)Nc2cccc(C(=O)O)c2)cc(OC)c1OC,6,21%,-2,-1%
O=C(CCC(=O)c1cccs1)NNC(=O)c1cc(Cl)ccc1Cl,.,-2%[46.1 µM],.,?
